Experimental data reported in PubChem BioAssay (NCI).
Compounds without any hit were thinned out: in the full panel of roughly 83,000, 20% have a hit.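 For each line, cells grew in 96-well plates with the test compound present at a single concentration for 48 hours.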 Unmarked numbers belong to inactive results. Active and inactive are the calls of the source. Rule for the calls: active = growth percent below 10; inactive = the rest.

These molecules were tested on HT29 colon (assay: NCI-60 one-dose screen, 48 h (100 = growth as untreated, 0 = no growth, -100 = all killed)). Settings: 10 µM unless noted.

SMILES	growth
Nc1c(C(=O)Nc2ccc(Cl)cc2)sc2nc(-c3cnccn3)cc(-c3cccs3)c12	-10.3% (active)
Cc1ccc(-c2nc(C(Cl)Cl)nc3cc(-c4ccccc4)nn23)cc1	-43.7% (active)
Cc1[nH]nc2ncc(C#Cc3cncc(C(=O)Nc4ccc(CN5CCN(C)CC5)c(C(F)(F)F)c4)c3)cc12	9.72% (active)
COc1ccc(-c2nc3ccc(-c4nnc(SCC(=O)Nc5ccc(C(=O)/C=C/c6ccccc6)cc5)o4)cc3[nH]2)cc1OC	103%
N#Cc1nc(-c2ccccc2)oc1S(=O)(=O)N1CCN(CCc2ccccn2)CC1	-5.82% (active)
O=C(c1ccc(O)cc1)C1[C@H](c2ccc(Cl)cc2)[C@@H](c2ccccc2)NC12C(=O)Nc1ccc(Cl)cc12 (some centres not stated)	4.23% (active)
Nc1cc(-c2c[nH]c3ccccc23)nc2cc(-c3c[nH]c4ccccc34)nn12	9.63% (active)
COC1CCN(Cc2ccc3c(NNC(=O)c4cnccn4)nc4cc(F)ccc4n23)C1 (configuration not stated)	19.3%

These molecules were tested on SNB-75 CNS in the same assay as above. Settings: 10 µM unless noted.

SMILES	growth
CCN1CCN(/C(=N\c2sc(-c3ccccc3)nc2-c2ccccc2)c2ccccc2)CC1	89.1%
CCCCN1C(=O)/C(=c2\sc3n(c2=O)C2C(NN=3)N(CC)C(=O)N2CC)c2cc(Cl)ccc21 (configuration not stated)	69.1%
O=C1C2=C(C(=O)c3c(O)cccc31)C(c1ccco1)c1sc(=O)[nH]c1S2 (configuration not stated)	32.4%
COc1cc(/C=C/C(=O)c2ccc(C(F)(F)F)cc2)ccc1Oc1nc(NCCO)nc(N2CCOCC2)n1	91.4%
OC1CCN(CCCOc2c3ccc(Cl)cc3nc3c2oc2ccc(Cl)cc23)CC1	14.9%
Nc1c(C(=O)Nc2ccc(Cl)cc2)sc2nc(-c3cnccn3)cc(-c3cccs3)c12	14.2%
O=C(N/N=C/c1ccc([N+](=O)[O-])o1)c1[nH]c2ccc(Br)cc2c1-c1ccccc1	17.7%
Cc1ccc(-c2nc(C(Cl)Cl)nc3cc(-c4ccccc4)nn23)cc1	-3.07% (active)
CCOC(=O)c1c(NC(=O)c2cccc(C(F)(F)F)c2)sc2cc(O)ccc12	73.4%
OC1CCN(CCCOc2c3ccccc3nc3c2oc2ccccc23)CC1	-1.06% (active)
COc1ccc(C(=O)/C=C/c2ccc(OCc3ccc(Cl)cc3)c(OC)c2)cc1OC	74.8%
CN(C)CCCNc1c2ccccc2nc2c1oc1ccc(Cl)cc12	37.5%
COc1ccc(NC2=CC(=O)C(C)=C(C)C2=O)cc1	123%
COc1ccc(-n2c(SCC(=O)Nc3ccc(-c4nc5ccccc5[nH]4)cc3)nc3ccccc3c2=O)cc1	62.8%
C/C(=N\NC(N)=O)c1c(O)sc(=O)[nH]c1=O	101%
OC1CCN(CCCOc2c3ccc(Cl)cc3nc3c2oc2ccccc23)CC1	-19.1% (active)
NS(=O)(=O)c1ccc(Nc2nc(Nc3ccccc3)nc(-n3nc(-c4ccccc4)cc3-c3ccccc3)n2)cc1	56.4%
COc1cc(OC)c(C2C(Cl)C(=O)N2Nc2ncnc3ccccc23)cc1OC (configuration not stated)	80.5%
CN(C)CCCOc1c2ccc(Cl)cc2nc2c1oc1ccc(Cl)cc12	18.3%
Cc1[nH]nc2ncc(C#Cc3cncc(C(=O)Nc4ccc(CN5CCN(C)CC5)c(C(F)(F)F)c4)c3)cc12	-6.21% (active)

SMILES	growth
CC1=C(C)C(=O)C(Nc2cccc(C(F)(F)F)c2)=C(Cl)C1=O	66.5%
Cn1cc(-c2cc(N)n3nc(-c4cn(C)c5ccc(Br)cc45)cc3n2)c2cc(Br)ccc21	82.2%
O=c1[nH]c2ccc(Cl)cc2cc1CSc1ccccc1Nc1nccc(-c2ccc(Cl)cc2)n1	76.6%
COc1ccc(-c2nc3ccc(-c4nnc(SCC(=O)Nc5ccc(C(=O)/C=C/c6ccccc6)cc5)o4)cc3[nH]2)cc1OC	90.3%
N#Cc1nc(-c2ccccc2)oc1S(=O)(=O)N1CCN(CCc2ccccn2)CC1	87.2%
CN1CCN(Cc2ccc(NC(=O)c3cncc(C#Cc4cnc5[nH]ncc5c4)c3)cc2C(F)(F)F)CC1	64%
COc1cc(/C=C/C(=O)c2ccc(F)cc2)ccc1Oc1nc(NCCO)nc(N2CCOCC2)n1	92.2%
Clc1ccc2c(OCCCN3CCOCC3)c3oc4ccccc4c3nc2c1	43.5%
O=C(c1ccc(O)cc1)C1[C@H](c2ccc(Cl)cc2)[C@@H](c2ccccc2)NC12C(=O)Nc1ccc(Cl)cc12 (some centres not stated)	46.2%
Nc1cc(-c2c[nH]c3ccccc23)nc2cc(-c3c[nH]c4ccccc34)nn12	82.5%
Oc1c(Cl)cc(Cl)c2ccc(CN3CCCCC3)nc12	83.3%
CN(C)CCCOc1c2ccc(Cl)cc2nc2c1oc1ccccc12	-18.6% (active)
CS(=O)(=O)c1ccc(-c2nc3ccccn3c2/C=N/Nc2nc(-c3ccc(Br)cc3)cs2)cc1	114%
C=CCn1c(SCC(=O)c2ccc(Br)cc2)nnc1-c1c[nH]c2ccccc12	106%
COc1cc(/C=C/C(=O)c2ccccc2)ccc1Oc1nc(NCCO)nc(N2CCOCC2)n1	99.8%
COC1CCN(Cc2ccc3c(NNC(=O)c4cnccn4)nc4cc(F)ccc4n23)C1 (configuration not stated)	65.8%
CC(C)NC(=O)c1cc(-c2ccc(NC(=O)Nc3ccc(N4CCOCC4)c(C(F)(F)F)c3)cc2)nc2cccnc12	82.6%
O=C(N/N=C/c1ccco1)c1[nH]c2ccc(Br)cc2c1-c1ccccc1	31.7%
O=C(CSc1nccc(=O)[nH]1)Nc1ccc(-c2nc3ccccc3[nH]2)cc1	122%
